SDO1 yeast rescue: growth rescue of sdo1-depleted yeast, primary screen, S. cerevisiae, bone marrow failure model; AID 817, 2007; hit rate 0.21% among 140,000; S. cerevisiae sdo1-depleted JHY4D growth rescue, OD600 30 h; active compounds read high; pdr5 snq2 efflux-pump mutant strain; z-score at 10 µM;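 active = z-score above 3 at both the 24 hr and the 30 hr optical density reads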;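 note: z-score against mean and SD of all compound wells on the same plate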
E-sel TNF inh: E-selectin induction blockers in HUVEC – imaging, immunofluorescence, high content, primary screen; inhibition, % at 2 µM; AID 1246, 2008; hit rate 0.71% among 120,000; HUVEC TNFa-induced E-selectin immunofluorescence;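 active = inhibition above the batch mean plus 3 SD, and confirmed as a hit on visual image review, cut at about 43% in these data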;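 note: 0% = TNF-stimulated DMSO wells and 100% = unstimulated control wells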
TNFa cytotox: cytotoxicity in TNFa-stimulated HUVEC, primary screen, cytotoxicity control for VCAM1 expression modulator project, imaging, Hoechst nuclei count. HUVEC TNFalpha-stimulated, Hoechst cell count. cell count reduction, % at 2 µM. hit rate 0.17% among 93,000. AID 848, 2007;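 active = cell count reduction exceeding the screen mean by over 5 SD, scaled to untreated wells per plate, cut at about 78% in these data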;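 note: cells counted after 24 h of TNF alpha exposure following the 1 h pretreatment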
F-actin modifier: modifiers of F-actin cytoskeleton organization, primary screen, imaging, HUVEC, phalloidin staining, high-content imaging | inhibition, % at 2 µM | HUVEC TNFa F-actin phalloidin imaging | hit rate 0.18% among 91,000;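 active = inhibition above the batch mean plus 3 SD and confirmed as a hit by visual image inspection, cut at about 30% in these data, passing the limit was not always enough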
Phagocytosis inh: inhibitors of macrophage phagocytosis, primary screen, imaging, J774A.1 cells, IgG beads; inhibition, % at 5 µM; hit rate 0.07% among 110,000; AID 1029, 2008; J774A.1 macrophage IgG-bead phagocytosis;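 active = inhibition above the mean of the plate negative controls plus 5 SD, cut at about 13% in these data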;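 note: phagocytic index as fraction of beads internalized from green versus red external bead signal; plate controls were DMSO negative control for no effect and cytochalasin-D positive control for full effect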
VCAM1 TNFa inh: inhibitors of TNFa-induced VCAM1 expression, primary screen, imaging, HUVEC, TNFa stimulus, immunofluorescence; HUVEC TNFa-induced VCAM-1 immunofluorescence, high-content imaging; inhibition, % at 2 µM; hit rate 0.48% among 95,000; AID 802, 2007;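 active = inhibition above the batch mean plus 3 SD, with images confirmed as a hit by eye, cut at about 37% in these data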;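 note: 0% = TNF-stimulated DMSO wells and 100% = unstimulated control wells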
sdo1 rescue conf: SDO1-depleted yeast growth rescue, concentration-response, diseases of bone marrow failure, JHY4D, OD600. shares compounds with SDO1 yeast rescue. S. cerevisiae JHY4D (SDO1-depleted) growth rescue, 30 h; active compounds read high; efflux-deficient strain, SNQ2 and PDR5 mutated. OD recovery (no concentration beside the values). hit rate 44% among 440. AID 949, 2007;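 active = yeast growth recovered at 30 hours, either rising with dose fitted slope above 0.001 or with average optical density gain above 0.07, some results past the limit were not filed as active; inactive = growth falling with dose or no effect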;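 note: gain in OD600 from 0 h to 30 h averaged across all seven doses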
* marks the source's active call; other numbers are inactive results; · = no result given. An excerpt weighted towards active compounds, which were near 1.2% of everything screened.

SMILES | SDO1 yeast rescue | E-sel TNF inh | TNFa cytotox | F-actin modifier | Phagocytosis inh | VCAM1 TNFa inh | sdo1 rescue conf
O=C(COC(=O)Cc1cccs1)Nc1ccccc1 | 1.3 | -3.4 | -18.8 | 10.2 | 0.0 | 6.1 | 0.0344*
O=C1CSC(c2ccccn2)N1c1ccc2ccccc2c1 (centres undefined) | 0.05 | -7.5 | 4.5 | -38.6 | -3.4 | 13.7 | ·
O=C(CSc1ncn[nH]1)Nc1nc(-c2ccccc2)ns1 | 1.45 | -13.3 | -15.2 | -6.0 | -2.5 | 7.2 | 0.0595
O=C(Nc1nc(-c2ccncc2)cs1)c1ccc(S(=O)(=O)N2CCOCC2)cc1 | 0.27 | 63.0* | -13.3 | -0.1 | 0.6 | -2.1 | ·
CCN1/C(=C/C=C/c2oc3ccc(-c4ccccc4)cc3[n+]2CC)Oc2ccc(-c3ccccc3)cc21 | · | 11.8 | · | · | · | · | ·
Cc1cc2c(c(=O)n1Cc1cccnc1)C(c1ccccc1)C(C#N)=C(N)O2 (centres undefined) | 5.76* | · | 22.0 | -15.3 | -0.4 | 3.5 | 0.0673
COc1cc(OC)c(-c2c3cc(O)c(=O)cc-3oc3cc(O)c(O)cc23)cc1OC | 3.77* | · | · | · | -9.2 | · | -0.0253
COc1ccc2nc(SC(C(=O)c3ccccc3)c3ccccc3)nc(C)c2c1 (centres undefined) | 1.41 | · | · | · | -13.1 | · | 0.0665
CC(CCc1ccccc1)NC(=O)CSc1nc(N)cc(N)n1 (centres undefined) | 13.3* | -33.1 | -5.2 | 12.0 | -1.2 | 3.5 | 0.107*
Cc1cccc(NC(=O)Cc2ccc(F)cc2)c1 | 6.75* | 5.7 | 0.0 | 0.0 | -1.6 | -3.3 | 0.0753*
N#CCN1CCN(CC(=O)Nc2ccc(OCc3ccccc3)cc2)CC1 | -0.15 | -20.2 | -4.5 | -5.1 | -0.5 | 3.8 | ·
Fc1ccc(-c2ccc(/C=N\n3cnnc3)o2)cc1Cl | 0.12 | -10.3 | · | · | 0.2 | · | ·
CCOc1ccc(N2C(=O)CC(N(Cc3ccco3)C(=O)CCC(=O)O)C2=O)cc1 (centres undefined) | · | 12.6 | · | · | · | · | ·
COc1ccc(N2CC(C(=O)NCCCN3CCOCC3)CC2=O)cc1 (centres undefined) | 1.79 | 24.0 | -30.7 | -11.4 | · | -10.2 | 0.0836*
FC(F)(F)c1cnc(-c2cnc3c(-c4ccc(Cl)cc4)cnn3c2)c(Cl)c1 | 0.48 | 0.8 | -14.9 | -32.0 | -0.2 | 7.7 | ·
CC(=O)c1ccc(NC(=O)c2ccc(COc3ccccc3[N+](=O)[O-])o2)cc1 | 1.89 | · | · | · | -6.6 | · | 0.0965*
Cc1ccc(CNC(=O)c2sc3nc4c(c(C(F)(F)F)c3c2N)CCC4)cc1 | -0.13 | 24.1 | -9.0 | 2.9 | -0.7 | 3.7 | ·
COc1cccc(/C=N/Nc2nc(Nc3ccccc3)nc(-n3nc(C)cc3C)n2)c1O | -3.16 | 22.5 | 33.6 | 2.3 | 0.9 | 86.7* | ·
C/C(=N/NC(=O)c1cccs1)c1ccc(NC(=O)COc2ccc(Cl)cc2Cl)cc1 | -0.47 | -49.8 | 14.4 | -59.0 | · | 17.6 | ·
Cc1ccc(N(CC(=O)NCc2ccco2)C(=O)CCC(=O)Nc2ccccn2)cc1C | 0.79 | 5.5 | -22.3 | -12.9 | -0.3 | 3.9 | ·
Brc1ccc(NC2=Nc3ccccc3CC2)cc1 | 13.3* | -2.3 | 14.3 | -11.1 | · | 2.3 | 0.0751*
CN1CCN(c2ccc(Cl)cc2NC(=O)c2ccc(S(=O)(=O)N(C)C)cc2)CC1 | 4.3* | · | -11.2 | -7.1 | -1.1 | 18.3 | 0.0452
CCCCOC(=O)Nc1ccc(S(=O)(=O)Nn2cnnc2)cc1 | 3.74* | -6.3 | · | · | 0.8 | · | 0.115*
Cn1c(NCCCO)nc2c(c1=O)C1(CCCCC1)Cc1ccccc1-2 | -1.19 | -1.3 | -26.4 | 29.7 | 1.7 | -4.1 | ·
COc1ccc2ccccc2c1C1CC(=O)N2CN(C3CCCCC3)CSC2=C1C#N (centres undefined) | 0.06 | · | -14.4 | -1.0 | 1.2 | 15.5 | ·
SMILES | SDO1 yeast rescue | E-sel TNF inh | TNFa cytotox | F-actin modifier | Phagocytosis inh | VCAM1 TNFa inh | sdo1 rescue conf
FC(F)Oc1ccc(NC(=S)NNc2ccnc3cc(Cl)ccc23)cc1 | · | -1.9 | · | · | · | · | ·
CC(C)COC(=O)c1cc(-c2ccc(/C=N/n3cnnc3)o2)ccc1Cl | 4.03* | -16.7 | -4.7 | -0.7 | -0.6 | 7.1 | 0.124*
CN1CCN(CC(=O)Nc2ccc(OCc3ccccc3)cc2)CC1 | 4.38* | -7.7 | -23.1 | 9.7 | 0.1 | 5.3 | 0.0549
CCCC(=O)Nc1nc(-c2ccccc2)ns1 | -0.89 | · | · | · | -4.7 | · | ·
CCS(=O)(=O)Nc1ccc(-c2nnc(SCC(=O)c3ccc(NC(C)=O)c(OC)c3)o2)cc1 | 2.72 | -7.0 | -10.6 | -15.8 | 0.9 | 8.6 | 0.061
COc1ccc(Br)cc1C(=O)Nc1cccc(-c2nnc(-c3ccco3)o2)c1 | · | 7.4 | · | · | · | · | ·
O=C(CSc1nc(Nc2ccccc2)nc(N2CCOCC2)n1)N1CCCC1 | 4* | -28.5 | -6.2 | 2.5 | -3.6 | 1.5 | 0.0995
COc1cc(/C=N/NC(=O)c2ccoc2C)ccc1O | 2.59 | · | · | · | -5.7 | · | 0.074*
CC(=O)N/C(=C\c1ccc(F)cc1)C(=O)OC(C)C | 3.35* | 2.8 | · | · | -1.0 | · | 0.098*
O=C1CCCN1c1nccs1 | · | -31.8 | · | · | · | · | ·
CC(=O)N(c1c(C)n(C)n(-c2ccccc2)c1=O)C1(C(=O)NC2CCCC2)CCCCC1 | 10.8* | -13.2 | · | · | -2.5 | · | 0.0636*
Cc1nc2ccccc2c(=O)n1/N=C/c1cccnc1 | 3.06* | -20.5 | · | -1.5 | -0.8 | 19.4 | 0.053
COc1ccc(C(=O)C2CCCN(Cc3cccn3-c3ccc(Cl)cn3)C2)c(OC)c1 (centres undefined) | · | -21.7 | · | · | · | · | ·
CCOC(=O)CNC(=O)c1cccnc1 | 1.36 | -29.1 | -0.4 | 13.0 | 0.7 | -6.1 | ·
CC(C)(C)NC(=O)Cn1c(=O)n(CC(=O)NC(C)(C)C)c2ccccc21 | · | -13.3 | · | · | · | · | ·
O=c1cc(O)c2sc3nc(-c4cccnc4)cc(C(F)(F)F)c3c2[nH]1 | -0.25 | · | · | · | 0.1 | · | ·
O=C(Cn1nc(C(F)(F)F)c2c1CCC2)NC1CCCCC1 | -0.45 | -3.7 | -24.3 | 16.1 | -0.1 | -0.5 | ·
O=c1oc2ccccc2c2nccnc12 | 5.43* | -4.0 | -28.4 | 4.8 | -4.0 | -33.9 | 0.0434
CCOc1ccccc1/C=N/Nc1ccccc1[N+](=O)[O-] | 1.2 | 4.4 | 22.0 | -7.3 | 0.9 | 58.8* | 0.0523
COc1ccc(C(=O)N=c2nc3ccccn3s2)cc1 | 1.94 | 3.3 | · | · | -0.7 | · | 0.0855*
COc1cc(/C=C/C(=O)c2ccc(NS(=O)(=O)c3ccc(C)cc3)cc2)cc(OC)c1O | 11.4* | 6.3 | · | · | -7.7 | · | 0.0551
COc1ccc(C2CC3(CC(C)(C)NC(SC)=N3)Oc3cc(O)cc(C)c32)cc1 (centres undefined) | 0.51 | · | · | · | 9.4 | · | ·
CC(=O)C1=C(C)NC(SCc2ccc(C#N)cc2)=C(C#N)C1c1ccco1 (centres undefined) | -0.58 | 35.7 | · | · | -1.9 | · | ·
Cc1ccc(NC(=O)Cn2nc(-c3ccccc3Cl)ccc2=O)c(Br)c1 | · | -11.0 | · | · | · | · | ·

Assay outcomes deposited in PubChem by several laboratories.
